Measurements published in PubChem BioAssay (Tox21).
A number with no mark means an inactive call. Records with an inconclusive call do not appear. A call without a number means that no potency is given here. Calls of active or inactive are those of the source. Calls follow the shape of the dose curve; as a rule, active = well fitted curve in the direction sought with a large enough effect in the repeat runs; inconclusive = weak or mixed curves; inactive = no such curve, though single readings can be large; an effect the other way counts as inactive or inconclusive.

Experiments:
[1] = Caspase-3/7 induction in HepG2 cells by small molecules, qHTS assay (AID 1346978); also: nearly all actives have a fitted effect of over 15% in size
Summary of the method: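 Wild-type HepG2 cells, 2,000/well, settled 5 hr at 37 C and 5% CO2, then compound-treated for 17 hr; caspase-3/7 activity read by luminescent Caspase-Glo 3/7 after 30 min at room temperature.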

[2] = Caspase-3/7 induction in CHO-K1 cells by small molecules, qHTS cell viability counter screen (AID 1346979); also: nearly all actives have a fitted effect of over 35% in size
Summary of the method: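 Cytotoxicity counter screen: CellTiter-Fluor added to compound-treated wild-type CHO-K1 cells at 16 h (37C, 5% CO2), fluorescence measured 1 h later; same wells as caspase-3/7 measurement.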

[3] = Caspase-3/7 induction in CHO-K1 cells by small molecules, qHTS assay (AID 1346980); also: nearly all actives have a fitted effect of over 15% in size
Summary of the method: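 Wild-type CHO-K1 cells exposed to compounds for 17hr at 37 C, 5% CO2. Caspase-3/7 activity then measured by Caspase-Glo 3/7 luminescence after 30min at room temperature.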

[4] = Caspase-3/7 induction in HepG2 cells by small molecules, qHTS cell viability counter screen (AID 1346981); also: series mostly up to about 92 µM; nearly all actives have a fitted effect of over 30% in size
Summary of the method: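 Wild-type HepG2 cells (2,000/well) were allowed to settle for 5 hr at 37 C, 5% CO2, then dosed with compounds in DMSO by pin transfer. After 16 hr at 37 C, CellTiter-Fluor was added and fluorescence read 1 hr later.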

[5] = target: Nuclear receptor subfamily 1 group I member 2 (Homo sapiens) (UniProt O75469); assay: Human pregnane X receptor (PXR) small molecule agonists, qHTS assay (AID 1346982); also: nearly all actives have a fitted effect of over 35% in size; also: potency is read from the fitted curve at half-maximal effect
Sequence of Nuclear receptor subfamily 1 group I member 2 (Homo sapiens) (O75469 whole entry, looked up): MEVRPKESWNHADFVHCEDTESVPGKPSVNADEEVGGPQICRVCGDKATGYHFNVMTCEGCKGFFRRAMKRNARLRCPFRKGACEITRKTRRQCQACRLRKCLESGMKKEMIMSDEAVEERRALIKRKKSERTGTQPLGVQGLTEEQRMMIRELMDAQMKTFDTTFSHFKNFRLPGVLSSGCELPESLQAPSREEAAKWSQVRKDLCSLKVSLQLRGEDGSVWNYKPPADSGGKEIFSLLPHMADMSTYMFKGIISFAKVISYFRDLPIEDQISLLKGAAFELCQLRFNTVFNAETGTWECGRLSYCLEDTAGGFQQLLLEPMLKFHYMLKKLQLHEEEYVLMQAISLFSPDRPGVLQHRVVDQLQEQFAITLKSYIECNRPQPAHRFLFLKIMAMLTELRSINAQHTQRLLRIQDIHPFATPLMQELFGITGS
Summary of the method: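 PXR-Luc HepG2 cells (CYP3A4 promoter-driven luciferase) were seeded in medium with 5% charcoal-stripped FBS, left 5 hr at 37 C, then exposed to compounds in DMSO for 24 hr. Luminescence was read after ONE-Glo addition.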

[6] = target: Cytochrome P450 2D6 (Homo sapiens) (UniProt P10635); assay: Cytochrome P450 Family 2 Subfamily D Member 6 (CYP2D6) small molecule antagonists: luciferase reporter qHTS assay (AID 1671196); also: nearly all actives have a fitted effect of over 50% in size; also: potency is read from the fitted curve at half-maximal effect
Sequence of Cytochrome P450 2D6 (Homo sapiens) (P10635 whole entry, looked up): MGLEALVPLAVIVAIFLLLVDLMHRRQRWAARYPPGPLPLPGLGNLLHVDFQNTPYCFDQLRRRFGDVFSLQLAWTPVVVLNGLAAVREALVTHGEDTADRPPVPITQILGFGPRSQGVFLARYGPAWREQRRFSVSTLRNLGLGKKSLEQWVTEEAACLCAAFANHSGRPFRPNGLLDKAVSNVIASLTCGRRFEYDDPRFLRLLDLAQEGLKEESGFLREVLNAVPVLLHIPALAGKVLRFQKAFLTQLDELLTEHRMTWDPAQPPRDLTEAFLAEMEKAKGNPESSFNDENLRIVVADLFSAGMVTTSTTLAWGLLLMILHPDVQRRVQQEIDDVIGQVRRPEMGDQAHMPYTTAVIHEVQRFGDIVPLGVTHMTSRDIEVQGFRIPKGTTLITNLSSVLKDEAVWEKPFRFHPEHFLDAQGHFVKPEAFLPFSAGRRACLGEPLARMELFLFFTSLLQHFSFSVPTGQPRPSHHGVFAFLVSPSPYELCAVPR
Summary of the method: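 CYP2D6 enzyme–substrate mix was held with compound for 10 min at room temperature, then NADPH regeneration solution was added and the reaction ran 1 h at room temperature. Luciferin product was detected by luminescence after 20 min with detection reagent.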

[7] = target: Cytochrome P450 2C19 (Homo sapiens) (UniProt P33261); assay: Cytochrome P450 Family 2 Subfamily C Member 19 (CYP2C19) small molecule antagonists: luciferase reporter qHTS assay (AID 1671197); also: nearly all actives have a fitted effect of over 65% in size; also: potency is read from the fitted curve at half-maximal effect
Sequence of Cytochrome P450 2C19 (Homo sapiens) (P33261 whole entry, looked up): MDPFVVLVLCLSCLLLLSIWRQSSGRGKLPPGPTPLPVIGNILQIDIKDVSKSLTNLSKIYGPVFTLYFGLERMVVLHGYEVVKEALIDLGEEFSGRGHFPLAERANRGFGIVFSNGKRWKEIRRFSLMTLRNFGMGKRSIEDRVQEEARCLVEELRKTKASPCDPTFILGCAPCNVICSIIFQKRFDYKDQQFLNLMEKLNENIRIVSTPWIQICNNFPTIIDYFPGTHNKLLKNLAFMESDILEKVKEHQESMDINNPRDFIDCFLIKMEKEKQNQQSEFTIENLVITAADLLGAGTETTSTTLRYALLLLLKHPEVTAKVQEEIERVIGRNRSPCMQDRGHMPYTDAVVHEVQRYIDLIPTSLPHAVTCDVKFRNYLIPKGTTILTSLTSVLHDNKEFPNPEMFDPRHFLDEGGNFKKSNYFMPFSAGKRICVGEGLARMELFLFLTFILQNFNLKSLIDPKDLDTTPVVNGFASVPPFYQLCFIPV
Summary of the method: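 P450-Glo CYP2C19 screening system; proluciferin substrate; DMSO compound stocks; 10 min RT preincubation; NADPH regeneration, 1 h at 37C; luciferin detection reagent, 20 min RT; luminescence as RLU.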

[8] = target: Cytochrome P450 2C9 (Homo sapiens) (UniProt P11712); assay: Cytochrome P450 Family 2 Subfamily C Member 9 (CYP2C9) small molecule antagonists: luciferase reporter qHTS assay (AID 1671198); also: nearly all actives have a fitted effect of over 50% in size; also: potency is read from the fitted curve at half-maximal effect
Sequence of Cytochrome P450 2C9 (Homo sapiens) (P11712 whole entry, looked up): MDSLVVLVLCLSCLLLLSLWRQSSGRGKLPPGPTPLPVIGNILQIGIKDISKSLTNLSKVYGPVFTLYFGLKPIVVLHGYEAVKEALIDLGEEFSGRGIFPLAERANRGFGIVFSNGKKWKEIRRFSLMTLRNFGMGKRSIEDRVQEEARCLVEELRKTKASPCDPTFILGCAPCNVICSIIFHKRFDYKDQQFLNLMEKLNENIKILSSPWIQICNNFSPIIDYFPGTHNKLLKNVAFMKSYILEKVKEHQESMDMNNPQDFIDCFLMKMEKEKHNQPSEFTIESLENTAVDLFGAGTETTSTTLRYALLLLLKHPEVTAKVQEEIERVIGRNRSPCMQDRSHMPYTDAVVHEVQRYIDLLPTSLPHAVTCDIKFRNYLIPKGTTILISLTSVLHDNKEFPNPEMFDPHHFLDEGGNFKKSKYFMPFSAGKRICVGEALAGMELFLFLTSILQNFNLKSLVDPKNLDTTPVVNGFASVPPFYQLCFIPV
Summary of the method: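 P450-Glo proluciferin substrate with CYP2C9 enzyme; 10 min RT preincubation, then NADPH regeneration 1 h at 37C; luciferin detection reagent 20 min RT, luminescence in relative luminescence units.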

[9] = target: Cytochrome P450 1A2 (Homo sapiens) (UniProt P05177); assay: Cytochrome P450 Family 1 Subfamily A Member 2 (CYP1A2) small molecule antagonists: luciferase reporter qHTS assay (AID 1671199); also: nearly all actives have a fitted effect of over 50% in size; also: potency is read from the fitted curve at half-maximal effect
Sequence of Cytochrome P450 1A2 (Homo sapiens) (P05177 whole entry, looked up): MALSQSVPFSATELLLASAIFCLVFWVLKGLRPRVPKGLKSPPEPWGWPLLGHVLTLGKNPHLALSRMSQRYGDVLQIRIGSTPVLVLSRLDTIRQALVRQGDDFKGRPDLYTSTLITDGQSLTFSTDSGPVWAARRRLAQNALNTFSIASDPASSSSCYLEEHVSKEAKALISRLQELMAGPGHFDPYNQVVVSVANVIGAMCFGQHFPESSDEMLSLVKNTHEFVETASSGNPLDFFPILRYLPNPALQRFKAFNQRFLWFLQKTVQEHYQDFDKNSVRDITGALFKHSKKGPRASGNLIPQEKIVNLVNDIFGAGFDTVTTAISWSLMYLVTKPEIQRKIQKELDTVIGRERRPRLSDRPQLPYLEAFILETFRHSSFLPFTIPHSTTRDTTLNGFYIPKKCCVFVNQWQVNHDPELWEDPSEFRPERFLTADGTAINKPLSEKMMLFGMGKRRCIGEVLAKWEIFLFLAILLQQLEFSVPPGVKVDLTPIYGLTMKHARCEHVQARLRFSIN
Summary of the method: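 Human CYP1A2 activity measured with a P450-Glo proluciferin substrate; compounds in DMSO preincubated 10 min at room temperature with enzyme-substrate mix, then NADPH regeneration system added for 1 h. Luciferin detection reagent, 20 min, luminescence read.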

[10] = target: Voltage-gated inwardly rectifying potassium channel KCNH2 (Homo sapiens) (UniProt Q12809); assay: Human Ether-a-go-go-Related Gene (hERG) channel small molecule antagonists: fluorescence cell-based qHTS assay (AID 1671200); also: nearly all actives have a fitted effect of over 50% in size; also: potency is read from the fitted curve at half-maximal effect
Sequence of Voltage-gated inwardly rectifying potassium channel KCNH2 (Homo sapiens) (Q12809 whole entry, looked up): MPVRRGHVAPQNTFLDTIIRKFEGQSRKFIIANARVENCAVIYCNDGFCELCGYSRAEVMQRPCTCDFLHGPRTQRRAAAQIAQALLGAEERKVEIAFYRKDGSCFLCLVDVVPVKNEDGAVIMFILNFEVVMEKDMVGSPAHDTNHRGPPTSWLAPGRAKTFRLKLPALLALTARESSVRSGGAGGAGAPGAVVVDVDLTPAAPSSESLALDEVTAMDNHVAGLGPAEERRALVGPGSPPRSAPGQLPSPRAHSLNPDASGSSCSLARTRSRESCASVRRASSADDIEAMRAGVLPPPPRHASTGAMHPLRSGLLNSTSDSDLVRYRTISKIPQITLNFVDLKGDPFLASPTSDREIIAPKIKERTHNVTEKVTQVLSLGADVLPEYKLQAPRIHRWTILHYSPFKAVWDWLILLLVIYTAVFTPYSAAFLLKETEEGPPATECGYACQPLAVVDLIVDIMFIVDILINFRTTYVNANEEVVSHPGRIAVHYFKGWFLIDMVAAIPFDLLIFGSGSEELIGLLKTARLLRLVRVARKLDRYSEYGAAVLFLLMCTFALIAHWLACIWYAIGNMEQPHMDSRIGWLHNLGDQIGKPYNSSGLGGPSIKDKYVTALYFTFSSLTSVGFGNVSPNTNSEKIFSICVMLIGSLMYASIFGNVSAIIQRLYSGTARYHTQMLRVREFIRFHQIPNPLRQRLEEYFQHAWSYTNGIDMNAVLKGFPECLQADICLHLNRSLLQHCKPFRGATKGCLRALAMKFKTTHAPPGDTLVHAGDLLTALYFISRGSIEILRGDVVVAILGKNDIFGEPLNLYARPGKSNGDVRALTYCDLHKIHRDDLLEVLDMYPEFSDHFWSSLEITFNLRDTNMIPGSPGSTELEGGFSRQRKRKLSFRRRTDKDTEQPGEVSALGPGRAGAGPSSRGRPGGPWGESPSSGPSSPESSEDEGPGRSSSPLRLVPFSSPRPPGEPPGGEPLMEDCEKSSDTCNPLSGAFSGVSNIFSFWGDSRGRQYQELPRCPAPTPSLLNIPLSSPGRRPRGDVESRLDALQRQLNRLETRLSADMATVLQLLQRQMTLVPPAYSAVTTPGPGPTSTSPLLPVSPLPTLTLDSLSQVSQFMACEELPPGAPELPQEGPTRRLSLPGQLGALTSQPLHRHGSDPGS
Summary of the method: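 Thallium flux as potassium surrogate: FluxOR II dye loaded 1 h at room temperature into hERG-expressing U2OS cells, then stimulus buffer added after 10 min. Kinetic 480 nm excitation/540 nm emission read, 2 min.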

[11] = target: Cytochrome P450 3A4 (Homo sapiens) (UniProt P08684); assay: Cytochrome P450 Family 3 Subfamily A Member 4 (CYP3A4) small molecule antagonists: luciferase reporter qHTS assay (AID 1671201); also: nearly all actives have a fitted effect of over 50% in size; also: potency is read from the fitted curve at half-maximal effect
Sequence of Cytochrome P450 3A4 (Homo sapiens) (P08684 whole entry, looked up): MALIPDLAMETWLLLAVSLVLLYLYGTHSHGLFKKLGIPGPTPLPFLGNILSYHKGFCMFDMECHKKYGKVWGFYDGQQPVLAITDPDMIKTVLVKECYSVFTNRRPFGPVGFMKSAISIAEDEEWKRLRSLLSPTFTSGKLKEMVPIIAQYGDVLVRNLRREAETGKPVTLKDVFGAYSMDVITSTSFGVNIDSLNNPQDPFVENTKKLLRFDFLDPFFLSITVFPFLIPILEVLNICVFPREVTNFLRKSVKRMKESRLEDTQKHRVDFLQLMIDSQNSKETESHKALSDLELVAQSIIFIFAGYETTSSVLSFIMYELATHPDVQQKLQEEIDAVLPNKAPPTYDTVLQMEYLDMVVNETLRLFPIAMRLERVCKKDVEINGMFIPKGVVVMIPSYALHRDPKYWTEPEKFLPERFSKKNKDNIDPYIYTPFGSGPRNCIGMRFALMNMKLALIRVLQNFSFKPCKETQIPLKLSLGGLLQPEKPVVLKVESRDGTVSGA
Summary of the method: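 Recombinant human CYP3A4 converts a proluciferin substrate to luciferin over 1 h at room temperature after NADPH regeneration solution is added (compound preincubated 10 min); detection reagent stops reaction, luminescence read 20 min later as relative units.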

[12] = target: Nuclear receptor subfamily 1 group I member 2 (Rattus norvegicus) (UniProt Q9R1A7); assay: Rat pregnane X receptor (rPXR) activation by small molecules, qHTS assay (AID 1346983); conditions: rPXR luciferase reporter cells, One-Glo luminescence, 24 h; max activation: active compounds read high; also: nearly all actives have a fitted effect of over 20% in size
Sequence of Nuclear receptor subfamily 1 group I member 2 (Rattus norvegicus) (Q9R1A7 whole entry, looked up): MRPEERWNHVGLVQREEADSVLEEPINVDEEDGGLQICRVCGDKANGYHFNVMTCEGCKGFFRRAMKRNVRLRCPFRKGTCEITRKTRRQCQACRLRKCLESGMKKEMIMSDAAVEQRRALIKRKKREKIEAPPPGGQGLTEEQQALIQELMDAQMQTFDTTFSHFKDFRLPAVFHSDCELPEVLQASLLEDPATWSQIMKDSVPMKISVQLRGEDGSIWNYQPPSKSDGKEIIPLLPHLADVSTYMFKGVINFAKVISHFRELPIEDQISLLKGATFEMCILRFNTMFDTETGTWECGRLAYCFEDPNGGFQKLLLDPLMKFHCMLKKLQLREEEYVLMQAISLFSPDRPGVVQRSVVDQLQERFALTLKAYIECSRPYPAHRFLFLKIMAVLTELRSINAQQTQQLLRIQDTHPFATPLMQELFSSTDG
Summary of the method: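 Cell-based rPXR activation assay: rPXR cells, 2,000 per well, rested 5hr at 37 C, then exposed to compounds in DMSO for 24 hr at 37 C. Luciferase activity read by One-Glo luminescence after 30 min at room temperature.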

[13] = target: Nuclear receptor subfamily 1 group I member 2 (Homo sapiens) (UniProt O75469); assay: CYP3A4 induction through human pregnane X receptor (PXR) by small molecules, qHTS assay (AID 1346984); also: nearly all actives have a fitted effect of over 40% in size
Summary of the method: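 DPX-2 cells (HepG2 co-transfected with PXR and CYP3A4 promoter-luciferase) treated with compounds 24 h at 37C; luciferin-IPA CYP3A4 substrate 3uM final added for 3 h, then One-Glo; luminescence read. qHTS format.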

[14] = target: Nuclear receptor subfamily 1 group I member 2 (Homo sapiens) (UniProt O75469); assay: Human pregnane X receptor (PXR) activation by small molecules, qHTS assay (AID 1346985); also: nearly all actives have a fitted effect of over 40% in size
Summary of the method: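 DPX-2 cells (HepG2 co-transfected with a PXR response element and a CYP3A4-promoter luciferase construct) were seeded at 2,000 per well, rested 5 hr at 37C, then exposed to DMSO-dissolved compounds for 24 hr. Activation was read as luciferase luminescence.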

SMILES: CC(=O)c1c(C)c([N+](=O)[O-])c(C(C)(C)C)c([N+](=O)[O-])c1C
- outcome [1]: inactive
- Potency [2]: inactive
- Potency [3]: inactive
- Potency [4]: inactive
- Potency [5]: 48.6 µM (active)
- Potency [6]: inactive
- Potency [7]: 31.7 µM (active)
- Potency [8]: inactive
- Potency [9]: 11.2 µM (active)
- Potency [10]: inactive

SMILES: COC(=O)C(C)=O
- outcome [1]: inactive
- Potency [2]: inactive
- Potency [3]: inactive
- Potency [4]: inactive
- Potency [5]: inactive
- Potency [6]: inactive
- Potency [7]: 71.3 µM (active)
- Potency [8]: inactive
- Potency [9]: 31.9 µM (active)
- Potency [10]: inactive
- Potency [11]: inactive

SMILES: O=C(NN1CCCC1)NS(=O)(=O)c1ccc(Cl)cc1
- outcome [1]: inactive
- Potency [2]: inactive
- Potency [3]: inactive
- Potency [4]: inactive
- Potency [5]: inactive
- Potency [6]: inactive
- Potency [7]: inactive
- Potency [8]: inactive
- Potency [9]: inactive
- Potency [10]: inactive
- Potency [11]: inactive

SMILES: CCCCC(CC)COCCCN (stereo not given)
- outcome [1]: inactive
- Potency [2]: inactive
- Potency [3]: inactive
- Potency [4]: inactive
- Potency [5]: 60.4 µM (active)
- Potency [6]: 12.5 µM (active)
- Potency [7]: 5.58 µM (active)
- Potency [8]: 35.2 µM (active)
- Potency [9]: 11.1 µM (active)
- Potency [10]: 38.5 µM (active)
- Potency [11]: 9.92 µM (active)

SMILES: N#Cc1cc2ccccc2c2ccccc12
- outcome [1]: inactive
- Potency [2]: inactive
- Potency [3]: inactive
- Potency [4]: inactive
- Potency [5]: 61.4 µM (active)
- Potency [6]: inactive
- Potency [7]: 35.8 µM (active)
- Potency [8]: 35.8 µM (active)
- Potency [9]: 0.0636 µM (active)
- Potency [10]: inactive

SMILES: CC(=O)NCCCS(=O)(=O)O
- outcome [1]: inactive
- Potency [2]: inactive
- Potency [3]: inactive
- Potency [4]: inactive
- Potency [5]: inactive
- max activation [12]: -4.66%
- Potency [13]: inactive
- Potency [14]: inactive
- Potency [6]: inactive
- Potency [7]: inactive
- Potency [8]: inactive
- Potency [10]: inactive
- Potency [11]: inactive

SMILES: CN1CCC[C@@H]1c1cccnc1
- outcome [1]: inactive
- Potency [2]: inactive
- Potency [3]: inactive
- Potency [4]: inactive
- Potency [5]: inactive
- max activation [12]: -0.0949%
- Potency [13]: inactive
- Potency [14]: inactive
- Potency [6]: 38.9 µM (active)
- Potency [7]: inactive
- Potency [9]: inactive
- Potency [10]: inactive

SMILES: CC[C@H](C)[C@H](N)C(=O)O
- outcome [1]: inactive
- Potency [2]: inactive
- Potency [3]: inactive
- Potency [4]: inactive
- Potency [5]: inactive
- max activation [12]: -0.0819%
- Potency [13]: inactive
- Potency [14]: inactive
- Potency [6]: inactive
- Potency [7]: inactive
- Potency [8]: inactive
- Potency [9]: inactive
- Potency [11]: inactive

SMILES: Cc1ncsc1CCO
- outcome [1]: inactive
- Potency [2]: inactive
- Potency [3]: inactive
- Potency [4]: inactive
- Potency [5]: inactive
- Potency [6]: inactive
- Potency [7]: inactive
- Potency [8]: inactive
- Potency [9]: inactive
- Potency [10]: inactive
- Potency [11]: inactive

SMILES: CC(C(=O)O)c1ccc(C(=O)c2ccccc2)s1 (stereo not given)
- outcome [1]: inactive
- Potency [2]: inactive
- Potency [3]: inactive
- Potency [4]: inactive
- Potency [5]: 15 µM (active)
- max activation [12]: 13.7%
- Potency [13]: inactive
- Potency [14]: inactive
- Potency [6]: inactive
- Potency [7]: 4.9 µM (active)
- Potency [8]: 17.4 µM (active)
- Potency [9]: 9.11 µM (active)
- Potency [10]: inactive
- Potency [11]: inactive

SMILES: CN(C)CC/C=C1\c2ccccc2COc2ccccc21
- outcome [1]: inactive
- Potency [2]: inactive
- Potency [3]: inactive
- Potency [4]: inactive

SMILES: Cc1ccc(C(N)=O)cc1N
- outcome [1]: inactive
- Potency [2]: inactive
- Potency [3]: inactive
- Potency [4]: inactive
- Potency [5]: inactive
- Potency [6]: inactive
- Potency [7]: 44.8 µM (active)
- Potency [8]: inactive
- Potency [9]: 35.6 µM (active)
- Potency [10]: inactive
- Potency [11]: inactive

SMILES: CC(=O)N(O)CCCCCNC(=O)CCC(=O)N(O)CCCCCNC(=O)CCC(=O)N(O)CCCCCN
- outcome [1]: inactive
- Potency [2]: inactive
- Potency [3]: inactive
- Potency [4]: inactive
- Potency [5]: inactive
- max activation [12]: -2.68%
- Potency [13]: inactive
- Potency [14]: inactive
- Potency [7]: inactive
- Potency [8]: inactive
- Potency [9]: 24.5 µM (active)
- Potency [10]: inactive
- Potency [11]: inactive

SMILES: C=CC[N+]1([C@H]2C[C@H]3[C@@H]4CC[C@H]5C[C@H](OC(C)=O)[C@@H](N6CCCCC6)C[C@]5(C)[C@H]4CC[C@]3(C)[C@H]2OC(=O)CC)CCCCC1
- outcome [1]: inactive
- Potency [2]: inactive
- Potency [3]: inactive
- Potency [4]: inactive
- Potency [5]: inactive
- Potency [6]: 11 µM (active)
- Potency [7]: inactive
- Potency [8]: inactive
- Potency [9]: inactive
- Potency [10]: inactive

SMILES: CCCCCC(CO)CCC (stereo not given)
- outcome [1]: inactive
- Potency [2]: inactive
- Potency [3]: inactive
- Potency [4]: inactive
- Potency [5]: inactive
- Potency [6]: inactive
- Potency [7]: inactive
- Potency [8]: inactive
- Potency [9]: inactive
- Potency [10]: inactive
- Potency [11]: inactive

SMILES: COC(=O)CSc1cc(N=c2sc(=O)n3n2CCCC3)c(F)cc1Cl
- outcome [1]: inactive
- Potency [2]: inactive
- Potency [3]: inactive
- Potency [4]: inactive
- Potency [5]: inactive
- Potency [6]: 63.3 µM (active)
- Potency [7]: 31.7 µM (active)
- Potency [8]: 8.94 µM (active)
- Potency [9]: 3.17 µM (active)

SMILES: Cc1ccc(C)o1
- outcome [1]: inactive
- Potency [2]: inactive
- Potency [3]: inactive
- Potency [4]: inactive
- Potency [5]: inactive
- Potency [6]: inactive
- Potency [7]: inactive
- Potency [8]: inactive
- Potency [9]: inactive
- Potency [10]: inactive
- Potency [11]: inactive

SMILES: C[C@@H](C1=C(CCN(C)C)Cc2ccccc21)c1ccccn1
- outcome [1]: inactive
- Potency [2]: inactive
- Potency [3]: inactive
- Potency [4]: inactive
- Potency [5]: inactive
- Potency [6]: 11 µM (active)
- Potency [7]: inactive
- Potency [8]: inactive
- Potency [9]: inactive
- Potency [10]: 19 µM (active)
- Potency [11]: inactive

SMILES: CCCCOC(=O)c1ccccc1C(=O)OCC(CC)CCCC (stereo not given)
- outcome [1]: inactive
- Potency [2]: inactive
- Potency [3]: inactive
- Potency [4]: inactive
- Potency [5]: inactive
- Potency [6]: inactive
- Potency [7]: 6.33 µM (active)
- Potency [8]: 12.6 µM (active)
- Potency [9]: 12.6 µM (active)
- Potency [10]: inactive

SMILES: Cc1ccc(C(=O)C(C)CN2CCCCC2)cc1 (stereo not given)
- outcome [1]: inactive
- Potency [2]: inactive
- Potency [3]: inactive
- Potency [4]: inactive
- Potency [5]: inactive
- max activation [12]: -1.62%
- Potency [13]: inactive
- Potency [14]: inactive
- Potency [6]: 0.977 µM (active)
- Potency [7]: 7.76 µM (active)
- Potency [8]: inactive
- Potency [9]: inactive
- Potency [10]: inactive
- Potency [11]: inactive
